Most compounds without a hit are left out; they make up all but 6% or so of the library.
D3 antag: blocks the human D3 dopamine receptor; AID 652054; max response, negative = inhibition, %; D3R cells, DiscoveRx beta-arrestin luminescence, antagonist mode; stronger effect = lower value; P35462; 360,000 tested, 2.5% active; in the data active = max response below about -50%; inconclusive = no clear call, values can overlap the other calls
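Cells expressing the human receptor were seeded at 1500 cells/well, incubated overnight at 37 degrees C in 5% CO2, then exposed to library compounds with dopamine controls for 90 minutes at 37 degrees C before luminescent detection.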
D1 agonist: agonists of human D1 dopamine receptor | P21728 | HEK293 T-REx D1 cells, calcium flux, agonist mode | activation, % at 2 µM | 360,000 tested, 1% active | AID 504660; in the data active = activation above about 30%
Target sequence (P21728 whole entry, looked up): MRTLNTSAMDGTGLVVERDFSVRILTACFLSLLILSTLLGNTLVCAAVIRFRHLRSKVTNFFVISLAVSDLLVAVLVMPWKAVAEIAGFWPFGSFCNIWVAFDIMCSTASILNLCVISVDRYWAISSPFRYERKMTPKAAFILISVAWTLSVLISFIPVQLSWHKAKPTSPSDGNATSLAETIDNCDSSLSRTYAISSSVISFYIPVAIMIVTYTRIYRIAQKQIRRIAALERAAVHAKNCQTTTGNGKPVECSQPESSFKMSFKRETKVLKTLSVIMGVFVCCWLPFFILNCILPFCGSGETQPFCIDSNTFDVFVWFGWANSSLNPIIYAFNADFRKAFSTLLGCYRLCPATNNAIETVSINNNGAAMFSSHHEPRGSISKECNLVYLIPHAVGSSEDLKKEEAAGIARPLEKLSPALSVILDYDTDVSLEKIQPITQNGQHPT
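Tetracycline-induced HEK293 TREx D1 cells, force-coupled to calcium signalling, were dye-loaded with a no-wash calcium kit. Compound was pin-added after a 10 s baseline. Fluorescence was read kinetically at 1 cycle/s for 180 s, with calcium rises flagged as agonism.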
D1 antag: human D1 dopamine receptor antagonism; activity change, negative = inhibition, % at 10 µM; HEK293 TREx D1 cells, calcium flux, dopamine EC80; stronger effect = lower value; P21728; 360,000 tested, 3.2% active; in the data active = activity change below about -30%
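Kinetic fluorescence of a calcium dye serves as the read-out. D1-expressing Hek293 Trex cells, induced overnight at 30 C, are exposed to compound for 180 s before an EC80 dopamine addition, then read 180 s further.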
DRD3 agonist: activates the human D3 dopamine receptor; P35462; D3R DiscoveRx beta-arrestin cells, luminescence, 90 min; max activation, %; 410,000 tested, 0.58% active; AID 652048; in the data active = max activation above about 30%
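Cells at 1500/well, incubated overnight, then treated with pinned compounds (dopamine as control) for 90 min at 37 degrees C. DiscoveRx reagent added for 30 - 60 minutes at room temperature; luminescence read.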
D1 PAM: potentiators of human D1 dopamine receptor | 360,000 tested, 0.036% active | potentiation, % at 10 µM | P21728 | AID 504651 | HEK293 TREx D1 cells, calcium flux, dopamine EC20 potentiation; in the data active = potentiation above about 30%
Hits are given with their value; i = inactive; ? = inconclusive; nt = no result given; ! = not confirmed by another sample.

SMILES	D3 antag	D1 agonist	D1 antag	DRD3 agonist	D1 PAM
O=C(O)c1ccc(Nc2ccc([N+](=O)[O-])c3nonc23)cc1	-77	i	i	i	i
Cc1cccc(CN2CCN(C(c3ccccc3)c3ccc(Cl)cc3)CC2)c1 (centres undefined)	-107	i	i	i	i
COC(=O)c1ccc(OCC2c3cc(OC)c(OC)cc3CCN2C(=O)c2ccc(F)cc2)cc1 (centres undefined)	nt	i	-39	i	i
COc1cc(N2CCCC2)c(OC)cc1/C=C1/NC(=S)NC1=O	i	182.8	-34.9	i	i
COc1ccc(CCC(=O)N2c3ccccc3N=C(c3ccc(C(F)(F)F)cc3)C2C(=O)NC(C)C)cc1 (centres undefined)	i	nt	nt	86	nt
Cn1c(NCc2cccnc2)nc2cc(-c3ccc(C(=O)N4CCOCC4)cc3)sc2c1=O	-78.4	nt	nt	i	nt
Cn1nnnc1Sc1ncnc2scc(-c3ccccc3C#N)c12	nt	i	i	nt	i
COc1ccc(C)cc1S(=O)(=O)NCCC1=CCCCC1	i	i	i	i	i
Cc1ccc(Cn2c(=O)c3ccccc3n3c(CCC(=O)NCCN4CCOCC4)nnc23)cc1	i	i	i	i	i
Cc1ccc(NCc2nnc(SCC(=O)N(Cc3ccccc3)C(C)(C)C)o2)c(C)c1	i	i	-45	i	i
Cc1ccc(NC(=O)Cn2cc(C(=O)C3CCCCC3)c3ccccc32)c(C)c1	nt	i	i	i	i
FC(F)(F)c1cc(Sc2ccccc2)nc(-c2ccccn2)n1	i	i	i	34	i
O=C(Nc1ccccc1)c1ccc2c(c1)CCN2S(=O)(=O)c1ccccc1	i	i	-31.8	i	i
CC(NC(=O)C(=O)c1cn(CC(=O)N2CCOCC2)c2ccccc12)c1ccccc1 (centres undefined)	i	i	i	i	i
C/C(=C\C(=O)c1ccccc1)Nc1ccc(Cl)c(Br)c1	-55	nt	nt	i	nt
CCO[C@@H]1c2c(ccc3ccc(=O)oc23)OC(C)(C)[C@@H]1O	i	i	i	i	i
CC(C)NC(=O)Nc1cccc(Cl)c1	i	i	-40	i	i
CCOc1ccccc1NC(=O)c1nc(S(=O)(=O)Cc2cccc(C)c2)ncc1Cl	-95.7	i	-31.3!	i	i
NC(=O)c1cccc(C[C@H](C(=O)O)N2C(=O)c3ccc(C(=O)O)cc3C2=O)c1	nt	i	i	nt	i
CCN(CC)CCn1c2c(c(SCC(=O)Nc3cccc(C(F)(F)F)c3)nc1=O)CCC2	nt	48	nt	i	i
COc1cccc(CNC(=O)CCC2CCCN(c3cc(C)nc(N)n3)C2)c1 (centres undefined)	i	i	i	i	i
Cc1ccc2nc(/C(C#N)=C/c3ccc(-c4cccc([N+](=O)[O-])c4)o3)[nH]c2c1	i	47	i	i	i
COc1ccc(NC(=O)c2ccc(COc3ccccc3OC)o2)cc1OC	i	i	i	i	i
COc1ccc(C(=O)CSc2nc(C)cc(=O)[nH]2)cc1	i	i	i	i	i
NCCNCCNCCN	i	i	i	36!	i
SMILES	D3 antag	D1 agonist	D1 antag	DRD3 agonist	D1 PAM
Cc1ccc(NC2=NCC(=O)N2Cc2ccccc2)c(C)c1	i	i	i	39	i
CC(C)C(=O)Nc1c(C(=O)N2CCN(c3ccccc3F)CC2)oc2ccccc12	nt	i	i	i	i
COc1cccc(C(=O)C2CCCN(Cc3cccn3-c3ccccn3)C2)c1 (centres undefined)	i	i	-32	i	i
Cc1nc(NC(=O)c2ccco2)sc1C(=O)O	i	i	-35	i	i
CCN(CC)C(=O)C1CCCc2c1[nH]c1ccc(Cl)cc21 (centres undefined)	i	i	i	i	i
CCc1ccc(N2C(=O)C(Cl)=C(Nc3ccc(C(=O)N4CCCC4)cc3)C2=O)cc1	-57	i	i	i	i
COc1ccc(NC(=O)Cn2c(=O)n(-c3ccc(C)c(C)c3)c(=O)c3c(C)c(C)sc32)cc1	nt	i	i	i	i
COc1cc(NC(=O)c2cc([N+](=O)[O-])ccc2NC(=O)CNC2CCCCC2)cc(OC)c1	i	i	i	i	i
CC(CCc1ccc(O)cc1)N1CCC(Oc2ccc(C(=O)N3CCCC3)cc2)CC1 (centres undefined)	i	i	i	73.2	i
Cc1cc(C)cc(-n2ccnc2SCC(=O)Nc2ccc(C)c(Cl)c2)c1	nt	i	-39.8	i	i
COCCN(C(=O)COC(=O)c1ccc2ccccc2c1)c1c(N)n(Cc2ccccc2)c(=O)[nH]c1=O	i	nt	nt	i	nt
COc1ccc(C[C@H]2c3cc(O)c(OC)cc3CC[N+]2(C)[O-])cc1O (some centres undefined)	i	i	-82.9	i	i
COc1ccc(OCC(=O)NNC(=O)c2ccccn2)cc1	-82	i	i	i	i
Cc1ccccc1C(=O)Nc1sc(C)c(C)c1C(=O)c1ccccc1	i	i	i	i	i
Cc1cc(N)nc2nc(C(F)(F)F)nn12	i	i	i	i	i
O=c1cc(-c2ccc([N+](=O)[O-])cc2)c2cc3c(cc2[nH]1)OCCO3	i	i	i	36	i
Cc1nc(NC(=O)CN2CCC(O)(c3ccc(F)cc3)CC2)sc1C	i	i	i	i	i
CCOc1ccc(-c2cc3c(=O)n(CC(=O)NCc4ccccc4)ccn3n2)cc1	nt	i	i	i	i
Cc1cc(O)ccc1C1(c2ccc(O)cc2C)OC(=O)c2ccccc21	i	i	i	i	i
Cc1ccccc1-c1nn2c(=O)cc(CN3CCN(C(=O)/C=C/c4ccccc4)CC3)nc2s1	nt	i	-32	i	i
Cc1ccc(C(C)C)c(OCCSc2nc(-c3ccccc3F)nc3cc(=O)[nH]n23)c1	nt	38	i	i	i
C=CCOc1cccc(C2/C(=C(/O)c3ccc(Cl)cc3)C(=O)C(=O)N2CCN2CCOCC2)c1 (centres undefined)	-56	i	i	i	i
Cc1nn(-c2ccc(Cl)cc2)c(=O)c2ccccc12	i	i	i	i	i
Cn1cc(CN(C(=O)Nc2ccccc2)C2CCCCC2)c2ccccc21	nt	i	i	i	i
CN1C[C@@H]2C[C@H]1CN2c1cc2c(cc1F)c(=O)c(C(=O)O)cn2C1CC1	nt	nt	nt	i	nt
SMILES	D3 antag	D1 agonist	D1 antag	DRD3 agonist	D1 PAM
CCCCNC(=O)c1ccc2c(c1)C(=O)N(Cc1ccncc1)C2=O	i	i	i	i	i
CC1=C(C(=O)OCC(C)C)C(c2ccsc2)C2=C(CCCC2=O)N1 (centres undefined)	i	i	i	i	i
COC(=O)c1c(C)oc2ccc(N(C(=O)c3ccncc3)S(=O)(=O)c3ccc(Br)cc3)cc12	nt	i	-37	i	i
Clc1ccc(-c2nc3ccccn3c2Nc2ccc3c(c2)OCCO3)s1	nt	i	i	i	i
Cc1cc(OCC(=O)Nc2ccccc2N2CCOCC2)c(C(C)C)cc1Cl	i	i	i	i	i
CC(=O)Nc1ccc(NC(C)=O)s1	i	i	-34	i	i
COc1ccc(CN(CCN(C)C)c2ncccn2)cc1	nt	nt	nt	i	nt
C=C1C(=O)[C@]23C[C@H]1CCC2[C@@]1(C)C(C[C@@H]3O)[C@](C)(C(=O)OC)CC[C@@H]1O (some centres undefined)	-67	nt	nt	i	nt
CC(C)(C)NNC(=S)Nc1cccc(C(F)(F)F)c1	i	i	i	i	i
COc1ccc(Cn2nnc3c(=O)[nH]c(C4CCN(C(=O)c5ccc(C)cc5)CC4)nc32)cc1OC	nt	i	i	i	i

Assay outcomes deposited in PubChem by National Center for Advancing Translational Sciences (NCATS).
